# KB-3-1 cytotox = qHTS assay for MDR1-selective chemotherapeutics: Primary screen using the parental adenocarcinoma cell KB-3-1 | KB-3-1 viability, CellTiter-Glo ATP luminescence, 72 h | Potency, µM (highest dose often 46.1 µM), most hits filed as cytotoxic | 400,000 compounds, 1.4% hits; also: % is scaled to controls: 0 for no effect and ±100 for the full control effect; nearly all actives have a fitted effect of over 60% in size
#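 72 h, 37 °C compound treatment of KB-3-1 parental cells; CellTiter-Glo added, 10 min, luminescence read. Data corrected against DMSO-only plates and normalized before curve fitting.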
# ATXN2 expr inh = Primary qHTS for Inhibitors of ATXN expression; 360,000 compounds, 0.72% hits; Potency, µM (highest dose often 57 µM), for the others: at the highest dose activity change, negative = inhibition, usual class: inhibitors; HEK-293 ATXN2-luciferase reporter, luminescence, 24 h; also: % is scaled to controls: 0 for no effect and ±100 for the full control effect; nearly all actives have a fitted effect of over 55% in size
#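 ATXN2-luciferase reporter cells (luciferase flanked by upstream and downstream ATXN2 gene portions) were treated 24 h at 37 °C with compounds at up to 57 uM. SteadyGlo luminescence gave expression; GF-AFC fluorescence gave viability.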
# KB-V1 cytotox = qHTS assay for MDR1-selective chemotherapeutics: Primary screen using the drug-selected MDR subline cells KB-V1; KB-V1 MDR cells viability, CellTiter-Glo, 72 h; Potency, µM (series often up to 46.1 µM), actives largely listed as cytotoxic; 400,000 compounds, 3.4% hits; also: % is scaled to controls: 0 for no effect and ±100 for the full control effect; nearly all actives have a fitted effect of over 60% in size
#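 Luminescent ATP read-out (CellTiter-Glo, 10 min) measures survival of drug-selected KB-V1 MDR cells after 72 h, 37 degrees C compound exposure. Medium: phenol-red-free DMEM, 10% FBS. Values from fitted concentration-response curves.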
# HT1080 IDH1KD tx = qHTS for induction of synthetic lethality in tumor cells producing 2HG: qHTS for the HT-1080-IDH1KD cell line; Potency, µM (series often up to 46.1 µM), inactives show at the top dose activity, negative = toxicity, hits mostly cytotoxic; 360,000 compounds, 2% hits; HT-1080 IDH1 knockdown viability, ATP luminescence, 48 h; AID 686971, 2013;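 also: 0% = DMSO wells and -100% = cell-free medium wells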
#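 IDH1KD HT-1080 cells, 750/well, RPMI + 5% FBS; compound pinned after 2 h settling; 48 h, 37 °C; CellTiter-Glo luminescence; % activity normalised to DMSO and no-cell wells; curves fitted, classed by r2 and efficacy.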
# HT1080NT lethal = qHTS for induction of synthetic lethality in tumor cells producing 2HG: qHTS for the HT-1080-NT fibrosarcoma cell line; HT-1080-NT fibrosarcoma viability, CellTiter-Glo ATP luminescence, 48 h; Potency, µM (top dose mostly 46.1 µM), without a hit: at the top dose activity, negative = less viability, most hits filed as cytotoxic; 360,000 compounds, 1.6% hits; AID 686970, 2013;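 also: NT is the 2HG producing partner of a matched IDH1 knockdown line; 0% = DMSO-treated cells and -100% = media-only wells without cells; nearly all actives have a fitted effect of over 55% in size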
#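 Luminescent CellTiter-Glo readout after 48 hours of compound exposure at 37 degrees C defined viability of HT-1080-NT cells. Activity was normalized to DMSO wells and cell-free media wells; concentration-response curves were fitted and assigned curve classes.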
# S2 tox = Viability Counterscreen for Primary qHTS for Inhibitors of ATXN expression; S2 cells (HEK-293 line with an ATXN2-luciferase reporter) viability, CellTiter-Fluor protease fluorescence, 24 h; Potency, µM (top dose mostly 56.7 µM), usual class: cytotoxic; 400,000 compounds, 0.49% hits; AID 651635, 2014; also: nearly all actives have a fitted effect of over 40% in size
# An asterisk follows results filed as active; i = inactive; u = inconclusive; x = not tested or not shown. Hits are enriched below; roughly 6.2% of the tested compounds scored in any of these assays. Calls follow the shape of the dose curve; as a rule, active = well fitted curve in the direction sought with a large enough effect; inconclusive = small, poorly fitted or top-dose-only effect, or another doubt; inactive = no such curve, though single readings can be large; an effect the other way counts as inactive or inconclusive. Potency is read from the fitted curve at half-maximal effect.
SMILES,KB-3-1 cytotox,ATXN2 expr inh,KB-V1 cytotox,HT1080 IDH1KD tx,HT1080NT lethal,S2 tox
Cc1ccc(C2CC(c3ccco3)=NN2S(C)(=O)=O)cc1 (stereo unspecified),i,24%,i,24%,16%,i
CC(C)Cn1c(N)c(C(=O)COC(=O)c2cc(-c3ccccc3)nc3ccccc23)c(=O)n(C)c1=O,u,9%,u,17%,10%,i
O=C(Nc1cccc(Cl)c1)c1ccc2nc(Cc3ccccc3)oc2c1,15µM*,u,u,x,x,u
COc1ccc(-c2onc(C)c2-c2ccccc2)c(O)c1,u,-17%,u,16µM*,u,u
O=C(Nc1cccc(Cl)c1)Nc1nnc(CC2=CCCCC2)s1,23µM*,-22%,i,-1%,-1%,i
Cc1ccc(C)c(N2CCN(C(=O)Cn3c(=O)[nH]c4ccsc4c3=O)CC2)c1,i,-4%,21µM*,-1%,1%,i
O=C(NCCOCCO)C(=O)Nc1c2c(nn1-c1ccc(F)cc1)CSC2,i,4%,i,x,x,i
c1ccc2sc(SCSc3nc4ccccc4s3)nc2c1,i,x,i,-23%,-1%,i
CC(C)OCCCNC(=O)Cn1c(-c2cccs2)cc2cc(F)ccc21,i,-28%,i,x,x,u
COCCNC(=O)C1(C)Cc2c(-c3cccc(C(N)=O)c3)ccnc2O1 (stereo unspecified),i,14%,i,2%,12%,i
CC(=O)C1=C(C)NC(SCC(N)=O)=C(C#N)C1c1ccco1 (stereo unspecified),i,10%,u,2%,7%,i
C[C@@H]1CN([C@H](C)CO)S(=O)(=O)c2ccc(C#Cc3ccccc3F)cc2O[C@H]1CN(C)C(=O)c1ccc2c(c1)OCO2,u,u,u,u,u,13µM*
CCOc1ccccc1N(CC)C(=O)c1cc2c(=O)n(CC)c3ccccc3c2s1,u,u,21µM*,x,x,u
Cc1ccc(CSc2nc3ccccc3cc2C=O)cc1,8.2µM*,-1%,u,6.5µM*,5.8µM*,i
COc1cc(N2CCC(N3CCN(C)CC3)CC2)ccc1Nc1ncnc(Nc2ccccc2S(=O)(=O)C(C)C)n1,x,27µM*,x,x,x,x
CC(NC(=O)c1ccc(Br)cc1)c1ccccc1 (stereo unspecified),i,-5%,i,23%,14%,i
O=C1CCc2cc(S(=O)(=O)Nc3cc(F)cc(Cl)c3)c(F)cc2N1,i,x,i,x,x,x
COc1cc(OC)cc(-c2nnc(SCC(=O)N3CCCc4ccccc43)o2)c1,i,2%,i,-2%,-4%,i
O=C(Nc1cccc(Cl)c1)OCCOC(=O)Nc1cccc(Cl)c1,i,u,i,23µM*,u,i
Cc1cc(C)c2ccc(N)nc2c1O,u,u,i,u,10µM*,x
C=CCC[C@@H](Cc1ccc(F)cc1)C(=O)OC[C@@H](Cc1c[nH]c2ccccc12)NC(=O)[C@H](CC=C)CC(=O)N(CCO)Cc1ccccc1,u,u,21µM*,u,16µM*,x
CN(C)CCCN(C(=O)c1ccc(S(=O)(=O)N2CCc3ccccc3C2)cc1)c1nc2c(F)cc(F)cc2s1,i,-11%,i,-8%,-23%,i

# Compound activity as filed in PubChem.
